# Results filed as inconclusive are left out. Calls of active or inactive are those of the source. Unless noted, calls follow the shape of the dose curve; as a rule, active = well fitted curve in either direction with a large enough effect (not every such curve was filed as active); inconclusive = small, poorly fitted or top-dose-only effect, or another doubt; inactive = flat fitted curve, though single readings scatter.
# Tests used:
# [1] = molecular target: Cytochrome P450 3A4 (Homo sapiens) (UniProt P08684); test: qHTS Assay for Activators of Cytochrome P450 3A4 (AID 885; active = well fitted curve in the direction sought with a large enough effect; an effect the other way counts as inactive or inconclusive; also: nearly all actives have a fitted effect of over 65% in size; also: potency is read from the fitted curve at half-maximal effect)
# Procedure, shortened: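 CYP3A4 activity: Luciferin-PPXE O-dealkylation, 25uM substrate, 200mM KPO4, RT throughout. Read-out is luciferase luminescence; higher values reflect activation.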
# [2] = qHTS Assay for Lipid Storage Modulators (AID 1519; calls by dose curve); conditions: Drosophila S3 cells, BODIPY lipid droplet/cell ratio, laser cytometry, cells loaded with oleic acid; for activity change, negative = inhibition: at 57.5 µM (top of the series)
# Procedure, shortened: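 Cells seeded at 5,000 per well were treated with compounds over a concentration series and loaded with oleic acid (400 uM, as added). Lipid droplet fluorescence (488 nm excitation, 500-530 nm channel) was read by laser-scanning cytometry and normalized to 20 uM Triacsin C.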
# [3] = molecular target: Ubiquitin carboxyl-terminal hydrolase 1 (Homo sapiens) (UniProt O94782); test: Inhibitors of USP1/UAF1: Pilot qHTS (AID 504865; active = well fitted curve in the direction sought with a large enough effect; an effect the other way counts as inactive or inconclusive;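 also: rhodamine fluorescence freed from ubiquitin-rhodamine substrate followed over time; top concentration of the series differs between compounds; % is scaled to controls: 0 for no effect and ±100 for the full control effect; nearly all actives have a fitted effect of over 35% in size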)
# Procedure, shortened: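 1nM USP1/UAF1 + cpd, 15 min RT; start w/ Ub-Rho 150nM final; kinetic FL 480/540 nm, 6 reads q60 s. Buffer 50mM HEPES pH 7.8, 0.5mM EDTA, 1mM TCEP, 0.01% Tween-20, 0.1 mg/ml BSA.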
# [4] = S16 Schwann cell PMP22 intronic element firefly luciferase assay (AID 624032; active = well fitted curve in the direction sought with a large enough effect; an effect the other way counts as inactive or inconclusive; also: potency is read from the fitted curve at half-maximal effect; nearly all actives have a fitted effect of over 30% in size)
# Procedure, shortened: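 Luciferase reporter of PMP22 intronic-element expression in stably transfected S16 rat Schwann cells, read by ONE-Glo luminescence after 24 h compound exposure at 37 C. Activity scaled between DMSO (0%) and positive-control PTC124; concentration-effect curves quality-classified.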
# [5] = molecular target: Mitogen-activated protein kinase 10 (Mus musculus) (UniProt Q61831); test: JNK3 AlphaScreen Assay (AID 530);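 also: kinase came from lysate of stimulated human HepG2 cells; signal reports phosphorylation of biotinylated GST-cJun 1-79 at Ser73 with 10 µM ATP; % is scaled to controls: 0 for no effect and ±100 for the full control effect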
# Procedure, shortened: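 qHTS titrations with 15 min compound pre-incubation before adding ATP (10 uM final). Read-out: AlphaScreen of Ser73-phosphorylated biotin-GST-cJun using HepG2 lysate JNK3 activated by IL-1β and TNFα.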
# [6] = AP1 Signaling Pathway (AID 357);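 also: ME-180 reporter cells stimulated with EGF at its EC50 level; % is scaled to controls: 0 for no effect and ±100 for the full control effect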
# Procedure, shortened: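 A ratiometric CCF4 readout (405 nm excitation; 460 and 530 nm emission) quantified AP-1-driven beta-lactamase in ME-180 cells after 5 h with compound and EC50 EGF; AC50 values were derived for activators and inhibitors.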
# [7] = molecular target: Cytochrome P450 1A2 (Homo sapiens) (UniProt P05177); test: p450-cyp1a2 (AID 410; calls by dose curve;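 also: -100% = full effect of reference inhibitor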)
# Procedure, shortened: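 O-Demethylation of luciferin 6' methyl ether by human CYP1A2 is monitored as luciferase luminescence. Substrate sits at Km (100uM); enzyme is 20nM. Values are scaled to 57 uM furafylline as maximal inhibition.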
# [8] = Stat Signaling Pathway (AID 446);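 also: ME-180 cervical cancer cells given 40 pM IL-6 alongside compound; SIE-controlled beta-lactamase reporter measured as 460/530 nm FRET emission ratio; % is scaled to controls: 0 for no effect and ±100 for the full control effect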
# Procedure, shortened: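 Compound effects on IL-6-induced STAT reporter activity were measured in ME-180 cells. After overnight culture, cells were co-treated with 40 pM IL-6 for 5 hrs before beta-lactamase substrate loading at room temperature.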
# [9] = molecular target: Glucocorticoid receptor (Homo sapiens) (UniProt P04150); test: GR-EFC Redistribution (AID 451; calls by dose curve; also: potency is read from the fitted curve at half-maximal effect); conditions: CHO-K1 GR-EFC translocation, beta-gal luminescence, 2 h
# Procedure, shortened: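 Translocation of GR-ED fusion to nuclear EA restores b-gal, read by luminescence after 1 h room-temperature detection. Engineered CHO-K1 biosensor cells, 1,000/well, exposed 2 h at 37 C to titrations up to 46 uM final.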
# [10] = molecular target: Lysosomal acid glucosylceramidase (Homo sapiens) (UniProt P04062); test: Glucocerebrosidase-p2 (AID 348; in the data active = potency below about 10 µM; also: potency is read from the fitted curve at half-maximal effect); conditions: purified GBA, blue fluorogenic substrate, 40 min
# Procedure, shortened: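 Normal human glucocerebrosidase (0.2 nM) with blue fluorogenic substrate (80 uM final) in citrate/phosphate pH 5.9 with 10mM sodium taurocholate, 0.01% tween-20; 40 min RT, NaOH/glycine stop; fluorescence Ex 365/Em 440; AC50 from a titration from 0.6 nM upwards.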
# [11] = molecular target: 3',5'-cyclic-AMP phosphodiesterase 4B (Homo sapiens) (UniProt Q07343); test: qHTS Assay for Inhibitors of PDE-IV (AID 607; active = well fitted activation curve with a large enough effect in the main read-out, with a control signal flat, not every such curve was filed as active; also: % of control where 0% means no effect)
# Procedure, shortened: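 ACTOne HEK293 cells carry a modified cAMP-gated CNG channel and express endogenous PDE4; plated 1000 cells/well, compounds up to 22.9 uM final. Membrane-potential dye fluorescence (ex 535/em 590) was read; parental cells received 10 uM forskolin + 100 uM RO 20-1724.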
# [12] = NFAT Signaling Pathway (AID 444); conditions: Jurkat NFAT-bla M1, carbachol, beta-lactamase ratio, 5 h; at 7.69 µM (top of the series);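 also: carbachol stimulus at about its EC50 of 1 µM final; % is scaled to controls: 0 for no effect and ±100 for the full control effect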
# Procedure, shortened: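 Read-out: CCF4 FRET ratio (460 nm/530 nm) after 1 h RT dye loading, used for %activity and AC50 from titration series. Cells: Jurkat NFAT-β-lactamase/M1 line, treated with compound plus 1 uM carbachol for 5 h, 37 °C.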
# [13] = molecular target: Glucocorticoid receptor (Homo sapiens) (UniProt P04150); test: GR-GFP Redistribution (AID 450;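 active = compounds whose dose series gives a full or clear partial fitted curve of increased nuclear translocation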; also: potency is read from the fitted curve at half-maximal effect); conditions: U2OS GR-GFP nuclear translocation, laser cytometry, 2 h
# [14] = measured here: cell count channel max response
# [15] = measured here: lipid channel max response
# 3',5'-cyclic-AMP phosphodiesterase 4B (Homo sapiens), sequence (Q07343 whole entry, looked up): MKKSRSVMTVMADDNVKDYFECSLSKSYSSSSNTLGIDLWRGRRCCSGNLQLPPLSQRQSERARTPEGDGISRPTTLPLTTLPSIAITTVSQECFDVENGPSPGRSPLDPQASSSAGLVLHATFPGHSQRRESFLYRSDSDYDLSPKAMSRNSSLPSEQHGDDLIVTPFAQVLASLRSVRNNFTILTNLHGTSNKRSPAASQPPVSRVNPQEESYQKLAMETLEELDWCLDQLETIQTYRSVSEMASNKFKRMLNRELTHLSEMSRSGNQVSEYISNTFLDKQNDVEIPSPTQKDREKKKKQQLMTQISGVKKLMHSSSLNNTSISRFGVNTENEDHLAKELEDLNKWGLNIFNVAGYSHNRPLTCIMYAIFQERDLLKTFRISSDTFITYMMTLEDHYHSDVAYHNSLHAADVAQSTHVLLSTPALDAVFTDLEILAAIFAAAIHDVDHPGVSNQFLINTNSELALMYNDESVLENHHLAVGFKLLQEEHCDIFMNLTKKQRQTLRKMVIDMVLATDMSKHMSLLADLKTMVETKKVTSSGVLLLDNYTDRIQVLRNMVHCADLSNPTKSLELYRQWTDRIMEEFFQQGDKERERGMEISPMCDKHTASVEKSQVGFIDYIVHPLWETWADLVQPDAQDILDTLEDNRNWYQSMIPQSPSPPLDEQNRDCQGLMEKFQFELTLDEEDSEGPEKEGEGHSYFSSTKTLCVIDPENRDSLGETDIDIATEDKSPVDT
# Glucocorticoid receptor (Homo sapiens), sequence (P04150 whole entry, looked up, the tested form may be a part): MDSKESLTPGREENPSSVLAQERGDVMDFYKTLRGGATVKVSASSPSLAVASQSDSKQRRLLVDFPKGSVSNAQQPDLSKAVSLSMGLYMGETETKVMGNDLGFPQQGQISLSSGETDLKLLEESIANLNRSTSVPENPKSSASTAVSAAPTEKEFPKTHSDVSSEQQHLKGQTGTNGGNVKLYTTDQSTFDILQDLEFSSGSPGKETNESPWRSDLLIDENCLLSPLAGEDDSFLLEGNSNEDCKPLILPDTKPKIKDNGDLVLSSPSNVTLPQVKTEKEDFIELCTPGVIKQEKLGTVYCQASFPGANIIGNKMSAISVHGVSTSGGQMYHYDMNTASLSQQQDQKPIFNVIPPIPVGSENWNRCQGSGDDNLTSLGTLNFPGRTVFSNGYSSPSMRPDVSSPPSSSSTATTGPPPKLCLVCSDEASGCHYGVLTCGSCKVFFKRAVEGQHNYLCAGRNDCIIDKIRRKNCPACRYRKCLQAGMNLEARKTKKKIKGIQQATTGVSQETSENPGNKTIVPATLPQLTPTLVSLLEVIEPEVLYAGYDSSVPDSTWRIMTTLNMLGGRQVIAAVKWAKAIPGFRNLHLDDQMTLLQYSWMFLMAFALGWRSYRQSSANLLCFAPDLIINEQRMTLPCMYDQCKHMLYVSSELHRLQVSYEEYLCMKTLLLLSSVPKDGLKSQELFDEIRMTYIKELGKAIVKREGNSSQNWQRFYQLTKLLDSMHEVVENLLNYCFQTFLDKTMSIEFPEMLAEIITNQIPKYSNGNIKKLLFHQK
# Ubiquitin carboxyl-terminal hydrolase 1 (Homo sapiens), sequence (O94782 whole entry, looked up): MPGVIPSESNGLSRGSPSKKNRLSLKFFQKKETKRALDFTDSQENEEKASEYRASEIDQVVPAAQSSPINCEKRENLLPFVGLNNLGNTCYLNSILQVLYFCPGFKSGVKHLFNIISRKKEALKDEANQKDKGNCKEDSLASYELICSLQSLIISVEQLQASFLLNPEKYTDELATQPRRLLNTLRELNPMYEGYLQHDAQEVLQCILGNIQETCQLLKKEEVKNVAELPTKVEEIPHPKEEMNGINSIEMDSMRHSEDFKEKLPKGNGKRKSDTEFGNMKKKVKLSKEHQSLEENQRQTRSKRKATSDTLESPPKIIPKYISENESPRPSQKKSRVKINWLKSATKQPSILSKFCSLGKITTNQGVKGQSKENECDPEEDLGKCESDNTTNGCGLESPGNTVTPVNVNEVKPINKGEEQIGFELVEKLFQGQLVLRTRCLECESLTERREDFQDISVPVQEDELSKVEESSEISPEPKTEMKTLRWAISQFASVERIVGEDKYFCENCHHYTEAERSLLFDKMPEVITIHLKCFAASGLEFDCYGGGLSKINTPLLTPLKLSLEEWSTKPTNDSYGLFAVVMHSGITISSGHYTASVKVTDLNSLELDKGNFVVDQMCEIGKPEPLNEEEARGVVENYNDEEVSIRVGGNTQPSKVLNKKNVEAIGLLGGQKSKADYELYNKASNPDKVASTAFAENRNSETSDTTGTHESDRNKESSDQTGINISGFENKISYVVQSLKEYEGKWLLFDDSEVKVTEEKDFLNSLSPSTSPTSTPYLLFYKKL
# Cytochrome P450 1A2 (Homo sapiens), sequence (P05177 whole entry, looked up): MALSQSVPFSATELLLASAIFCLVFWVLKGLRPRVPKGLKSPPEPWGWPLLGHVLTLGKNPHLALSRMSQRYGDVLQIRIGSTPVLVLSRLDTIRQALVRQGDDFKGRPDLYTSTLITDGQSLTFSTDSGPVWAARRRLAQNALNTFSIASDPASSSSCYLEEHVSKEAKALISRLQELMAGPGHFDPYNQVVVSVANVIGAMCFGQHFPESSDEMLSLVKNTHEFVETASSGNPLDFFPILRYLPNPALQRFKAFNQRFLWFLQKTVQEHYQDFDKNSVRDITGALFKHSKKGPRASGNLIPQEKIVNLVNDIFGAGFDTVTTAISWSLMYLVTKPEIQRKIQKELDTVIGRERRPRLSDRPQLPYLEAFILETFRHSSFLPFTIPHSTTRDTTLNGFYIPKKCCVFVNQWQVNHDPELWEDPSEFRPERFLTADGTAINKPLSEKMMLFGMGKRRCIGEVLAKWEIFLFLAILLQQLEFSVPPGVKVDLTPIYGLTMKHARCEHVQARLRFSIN
# Cytochrome P450 3A4 (Homo sapiens), sequence (P08684 whole entry, looked up): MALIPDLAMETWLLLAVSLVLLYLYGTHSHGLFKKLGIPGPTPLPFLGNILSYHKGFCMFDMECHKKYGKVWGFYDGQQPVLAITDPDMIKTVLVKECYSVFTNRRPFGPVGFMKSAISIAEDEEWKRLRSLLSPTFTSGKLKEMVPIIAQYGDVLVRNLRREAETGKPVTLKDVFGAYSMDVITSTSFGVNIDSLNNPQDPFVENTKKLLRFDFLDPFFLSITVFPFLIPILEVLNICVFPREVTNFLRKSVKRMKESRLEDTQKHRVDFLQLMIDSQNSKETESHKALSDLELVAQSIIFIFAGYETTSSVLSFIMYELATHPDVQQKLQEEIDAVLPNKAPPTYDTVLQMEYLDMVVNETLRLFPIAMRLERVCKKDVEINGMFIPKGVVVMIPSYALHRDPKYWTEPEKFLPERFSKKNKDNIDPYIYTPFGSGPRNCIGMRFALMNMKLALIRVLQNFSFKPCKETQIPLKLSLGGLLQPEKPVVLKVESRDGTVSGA
# Lysosomal acid glucosylceramidase (Homo sapiens), sequence (P04062 whole entry, looked up): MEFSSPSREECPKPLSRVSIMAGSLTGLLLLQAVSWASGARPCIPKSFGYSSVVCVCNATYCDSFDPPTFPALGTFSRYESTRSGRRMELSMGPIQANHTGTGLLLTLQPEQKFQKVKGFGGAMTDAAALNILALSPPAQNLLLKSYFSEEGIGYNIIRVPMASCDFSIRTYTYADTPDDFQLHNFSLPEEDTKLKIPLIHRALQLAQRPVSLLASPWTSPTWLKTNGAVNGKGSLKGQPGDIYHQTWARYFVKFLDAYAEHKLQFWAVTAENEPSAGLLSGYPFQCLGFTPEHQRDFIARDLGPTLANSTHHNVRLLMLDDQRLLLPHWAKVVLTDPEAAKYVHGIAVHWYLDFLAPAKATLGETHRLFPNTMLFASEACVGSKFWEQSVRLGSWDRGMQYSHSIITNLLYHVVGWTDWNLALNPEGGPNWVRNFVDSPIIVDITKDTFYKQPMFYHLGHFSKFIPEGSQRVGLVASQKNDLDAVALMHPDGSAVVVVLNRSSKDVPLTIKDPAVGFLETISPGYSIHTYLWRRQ
smiles,measurement,setting,value
ClC1=C(Cl)C2(Cl)C3C(Cl)C=CC3C1(Cl)C2(Cl)Cl (stereo not given),Potency,[1],inactive
same,"activity change, negative = inhibition",[2],4.59% (inactive)
same,max response,[2]; [14],11.3%
same,max response,[2]; [15],18.4%
same,Potency,[3],inactive
CC(C)C[C@H]1C(=O)N2CCCC2[C@]2(O)O[C@](NC(=O)[C@@H]3C=C4c5cccc6[nH]c(Br)c(c56)C[C@H]4N(C)C3)(C(C)C)C(=O)N12 (stereo not given in full),"activity change, negative = inhibition",[2],-0.407% (inactive)
same,max response,[2]; [14],-32%
same,max response,[2]; [15],-33.2%
same,Potency,[4],8.09 µM (active)
O=C(O)COc1ccc(Cl)cc1Cl,"activity change, negative = inhibition",[2],-1.59% (inactive)
same,max response,[2]; [14],-3.68%
same,max response,[2]; [15],-7.52%
C=CCc1ccc2c(c1)OCO2,outcome,[5],inactive
same,Potency,[1],inactive
same,"activity change, negative = inhibition",[2],12.7% (inactive)
same,max response,[2]; [14],13.6%
same,max response,[2]; [15],31.4%
same,Potency,[3],inactive
N#Cc1ccc(CN2CCC3(CC2)CCN(C(=O)Oc2ccccc2)CC3)cc1,outcome,[6],inactive
same,Potency,[7],inactive
same,outcome,[8],inactive
same,Potency,[9],> 46 µM (inactive)
same,outcome,[5],inactive
same,Potency,[1],15.8 µM (active)
same,"activity change, negative = inhibition",[2],0.91% (inactive)
same,max response,[2]; [14],-4.88%
same,max response,[2]; [15],-1.78%
c1cc(CN2CC3(CCNCC3)C2)ccn1,Potency,[10],> 11.4 µM (inactive)
same,outcome,[6],inactive
same,Potency,[7],inactive
same,outcome,[8],inactive
same,Potency,[9],> 46 µM (inactive)
same,outcome,[5],inactive
same,"activity change, negative = inhibition",[2],2.64% (inactive)
same,max response,[2]; [14],6.79%
same,max response,[2]; [15],9.29%
CC(C)CN1CCC2(CC1)CCN(C(=O)Oc1ccccc1)CC2,Potency,[10],> 11.4 µM (inactive)
same,outcome,[6],inactive
same,Potency,[7],inactive
same,outcome,[8],inactive
same,Potency,[9],> 46 µM (inactive)
same,outcome,[5],inactive
same,Potency,[11],inactive
same,"activity change, negative = inhibition",[2],3.6% (inactive)
same,max response,[2]; [14],-4.31%
same,max response,[2]; [15],1.23%
CNC(=O)O/N=C/C(C)(C)SC,outcome,[5],inactive
same,"activity change, negative = inhibition",[2],7.39% (inactive)
same,max response,[2]; [14],14.3%
same,max response,[2]; [15],23.9%
same,Potency,[3],inactive
O=C(c1ccncc1)N1CCC2(CC1)CN(Cc1ccccc1)C2,Potency,[10],> 11.4 µM (inactive)
same,outcome,[6],inactive
same,Potency,[7],inactive
same,Potency,[9],> 46 µM (inactive)
same,outcome,[5],inactive
same,Potency,[11],inactive
same,Potency,[1],inactive
same,"activity change, negative = inhibition",[2],-1.45% (inactive)
same,max response,[2]; [14],-4.26%
same,max response,[2]; [15],-4.05%
Cc1nc2cnc(N3CCNCC3)nc2n(C)c1=O,Potency,[10],> 11.4 µM (inactive)
same,outcome,[6],inactive
same,"activity change, negative = inhibition",[12],5.09% (inactive)
same,outcome,[8],inactive
same,Potency,[13],> 9.22 µM (inactive)
same,Potency,[9],> 46 µM (inactive)
same,outcome,[5],inactive
same,Potency,[1],inactive
same,"activity change, negative = inhibition",[2],5.19% (inactive)
same,max response,[2]; [14],18.7%
same,max response,[2]; [15],25.8%
c1ccc(N=Nc2ccccc2)cc1,outcome,[5],inactive
same,"activity change, negative = inhibition",[2],-5.75% (inactive)
same,max response,[2]; [14],-21.5%
same,max response,[2]; [15],-24.4%
same,Potency,[3],inactive
CC(C)NC(=O)N1CCC2(CCNCC2)CC1,Potency,[10],> 11.4 µM (inactive)
same,outcome,[6],inactive
same,outcome,[8],inactive
same,outcome,[5],inactive
same,Potency,[11],inactive
same,"activity change, negative = inhibition",[2],4% (inactive)
same,max response,[2]; [14],1.41%
same,max response,[2]; [15],7.12%
